Measured values: PubChem BioAssay AID1159580 (chemical genetic matrix, 2015)
“And” between values parts separate entries of the source, which are not always exact repeats. Identical values can stand only once. The whole screen tested about 5,500 compounds, of which about 2,000 (36%) were called active. Another 18% or so got no clear call; they are omitted. Rule as the data show it: active = normalized growth mostly below about 0.91 (no sharp cut-off); inconclusive = no clear call, values can overlap the other calls; inactive = mostly above about 0.92. Some of the results follow.

Experiment: chemical genetic growth profiling, strain panel (AID 1159580);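 also: tested at 20 µM; growth read once vehicle control cultures reached saturation at 30 °C; 1 = growth at the plate median or of vehicle wells; lower values mean less growth of the strain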
Conditions: S. cerevisiae deletion strains, growth OD

Measured: normalized growth

CC(=O)O[C@H]1C[C@@]2(C)[C@@H](C[C@@H](O)C3[C@]2(C)CC[C@H]2[C@H](C)[C@H](O)CC[C@]32C)/C1=C(/CCC=C(C)C)C(=O)O (stereo partly drawn)
inactive: locus YAL013W, strain DEP1, stronger effect = lower value 1.02 | locus YAL021C, strain ccr4, stronger effect = lower value 1.02 | locus YAL026C, strain drs2, stronger effect = lower value 1.01 | locus YAL030W, strain snc1, stronger effect = lower value 1.03 | locus YBL061C, strain skt5, stronger effect = lower value 1.04 | locus YBR009C, strain hhf1, stronger effect = lower value 1.02 | locus YBR021W, strain FUR4, stronger effect = lower value 1.04 | locus YBR023C, strain chs3, stronger effect = lower value 1.04 | locus YBR171W, strain sec66, stronger effect = lower value 1.01 | locus YBR229C, strain ROT2, stronger effect = lower value 1.01 | locus YBR231C, strain swc5, stronger effect = lower value 0.988 | locus YBR279W, strain paf1, stronger effect = lower value 1.03 | locus YCL011C, strain gbp2, stronger effect = lower value 1.01 | locus YCL016C, strain dcc1, stronger effect = lower value 1.05 | locus YCL029C, strain bik1, stronger effect = lower value 1.03 | locus YCL061C, strain MRC1, stronger effect = lower value 1.02 | locus YCL069W, strain vba3, stronger effect = lower value 1.01 | locus YCR088W, strain abp1, stronger effect = lower value 1.01 | locus YDL005C, strain med2, stronger effect = lower value 1.04 | locus YDL035C, strain GPR1, stronger effect = lower value 0.989 | locus YDL040C, strain nat1, stronger effect = lower value 1.02 | locus YDL074C, strain BRE1, stronger effect = lower value 1.03 | locus YDL101C, strain DUN1, stronger effect = lower value 1.01 | locus YDL134C, strain PPH21, stronger effect = lower value 1 | locus YDL185W, strain tfp1, stronger effect = lower value 1.01 | locus YDL192W, strain arf1, stronger effect = lower value 1.03 | locus YDR001C, strain nth1, stronger effect = lower value 1 | locus YDR069C, strain doa4, stronger effect = lower value 1.03 | locus YDR101C, strain arx1, stronger effect = lower value 1.02 | locus YDR137W, strain rgp1, stronger effect = lower value 1 | locus YDR150W, strain NUM1, stronger effect = lower value 1.02 | locus YDR159W, strain sac3, stronger effect = lower value 0.989 | locus YDR162C, strain NBP2, stronger effect = lower value 1 | locus YDR195W, strain ref2 1.03 | locus YDR297W, strain sur2, stronger effect = lower value 1.02 | locus YDR318W, strain mcm21, stronger effect = lower value 1.03 | locus YDR334W, strain swr1, stronger effect = lower value 1.02 | locus YDR335W, strain msn5, stronger effect = lower value 1.04 | locus YDR388W, stronger effect = lower value 1.04 | locus YDR392W, strain spt3, stronger effect = lower value 0.998 | locus YDR502C, strain sam2, stronger effect = lower value 1.04 | locus YEL003W, strain gim4, stronger effect = lower value 0.998 | locus YEL037C, strain rad23, stronger effect = lower value 1 | locus YEL061C, strain CIN8 (second series), stronger effect = lower value 1.01 | locus YEL061C, strain CIN8, stronger effect = lower value 1.01 | locus YER015W, strain faa2, stronger effect = lower value 1.03 | locus YER016W, strain bim1, stronger effect = lower value 1.01 | locus YER110C, stronger effect = lower value 1.02 | locus YER111C, strain swi4, stronger effect = lower value 1.03 | locus YER155C, strain BEM2 (second series), stronger effect = lower value 1.01 | locus YER155C, strain BEM2, stronger effect = lower value 1.01 | locus YER167W, strain BCK2, stronger effect = lower value 1.02 | locus YFR010W, strain ubp6, stronger effect = lower value 1.02 | locus YGL078C, strain dbp3, stronger effect = lower value 1.04 | locus YGL086W, strain mad1, stronger effect = lower value 1.01 | locus YGL167C, strain pmr1, stronger effect = lower value 1.02 | locus YGL173C, strain kem1, stronger effect = lower value 1.01 | locus YGL227W, strain vid30, stronger effect = lower value 1.01 | locus YGL240W, strain doc1, stronger effect = lower value 1.01 | locus YGL248W, strain PDE1, stronger effect = lower value 1.01 | locus YGL253W, strain hxk2, stronger effect = lower value 1.01 | locus YGR078C, strain PAC10, stronger effect = lower value 1.02 | locus YGR135W, strain pre9, stronger effect = lower value 1.06 | locus YGR229C, strain SMI1, stronger effect = lower value 1.02 | locus YGR252W, strain gcn5, stronger effect = lower value 1.02 | locus YHR013C, strain ard1, stronger effect = lower value 1.08 | locus YHR027C, strain rpn1, stronger effect = lower value 1.03 | locus YHR030C, strain SLT2, stronger effect = lower value 1.02 and 0.951 | locus YHR079C, strain IRE1 (second series), stronger effect = lower value 1.01 | locus YHR079C, strain IRE1, stronger effect = lower value 0.959 | locus YHR094C, strain hxt1, stronger effect = lower value 1.03 | locus YHR129C, strain ARP1, stronger effect = lower value 1.01 | locus YHR142W, strain chs7, stronger effect = lower value 1.04 | locus YHR200W, strain rpn10, stronger effect = lower value 1.05 | locus YIL066C, strain RNR3, stronger effect = lower value 1.01 | locus YIL073C, strain SPO22, stronger effect = lower value 1.03 | locus YIL125W, strain kgd1, stronger effect = lower value 1.03 | locus YIR030C, strain dcg1, stronger effect = lower value 1.04 | locus YJL092W, strain hpr5, stronger effect = lower value 1.01 | locus YJL095W, strain BCK1 (second series), stronger effect = lower value 1.03 | locus YJL095W, strain BCK1, stronger effect = lower value 1.03 and 0.977 | locus YJL115W, strain asf1, stronger effect = lower value 1.03 | locus YJL129C, strain trk1, stronger effect = lower value 1.03 | locus YJL134W, strain LCB3, stronger effect = lower value 1.01 | locus YJL154C, strain vps35, stronger effect = lower value 0.993 | locus YJL164C, strain tpk1, stronger effect = lower value 1.06 | locus YJL166W, strain qcr8, stronger effect = lower value 1.08 | locus YJL168C, strain set2, stronger effect = lower value 1.02
